High-throughput results: PubChem, National Center for Advancing Translational Sciences (NCATS)
Nrf2 ARE act: qHTS of Nrf2 Activators. hit rate 0.31% among 410,000. Potency, µM (titrated, usually from 46.1 µM), without a hit: top-dose activation, usual class: activators. AREc32 ARE-luciferase reporter (MCF7-derived line), luminescence, 24 h. AID 624171, 2012; note: % of control where 0% means no effect; nearly all actives have a fitted effect of over 65% in size
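Reporter line AREc32 (ARE-Fluc), seeded overnight in OPTI-MEM with 5% FBS; compound pin-transferred, 24 hr at 37 deg C, 5% CO2; luminescent read-out.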
ATXN2 expr inh: Primary qHTS for Inhibitors of ATXN expression | Potency, µM (highest dose often 57 µM), inactives show at the top dose activity change, negative = inhibition, most hits filed as inhibitors | HEK-293 ATXN2-luciferase reporter, luminescence, 24 h | hit rate 0.72% among 360,000; note: % is set by controls: 0 for no effect and ±100 for the full control effect; nearly all actives have a fitted effect of over 55% in size
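qHTS (up to 57 uM final) was run with 24 h compound exposure of reporter cells at 37 °C. Each well was multiplexed: SteadyGlo luminescence measured ATXN2-luciferase expression after a fluorogenic Gly-Phe-AFC viability readout (25 uM final).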
A549 viability: Nrf2 qHTS screen for inhibitors: counterscreen for cytotoxicity; A549 ARE-Fluc cells, CellTiter-Fluor viability, 18-24 h; AID 504648, 2011; Potency, µM (doses to about 46 µM), for inactives: at the top dose activity change, negative = cytotoxicity, actives largely listed as inhibitors; hit rate 0.16% among 390,000; note: % is set by controls: 0 for no effect and ±100 for the full control effect
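A549 ARE_Fluc cells in 5% FBS OPTI-MEM were exposed to compounds in concentration-response for 18-24 h at 37 deg C. Viability was read by CellTiter-Fluor fluorescence (Ex 405/Em 525) after 30 min, before the luciferase read.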
Nrf2 inh: Nrf2 qHTS screen for inhibitors | Potency, µM (doses to about 46 µM), for the others: at the top dose activity change, negative = inhibition, hits mostly inhibitors | AID 504444, 2011 | A549 ARE-Fluc reporter, luciferase luminescence, 18-24 h | hit rate 2.1% among 360,000; note: % is set by controls: 0 for no effect and ±100 for the full control effect; nearly all actives have a fitted effect of over 60% in size
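Quantitative HTS in A549 cells stably bearing an antioxidant response element-firefly luciferase construct. Inhibition of Nrf2-driven transcription was scored by luminescence after 18-24 h of compound exposure at 37 °C.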
ATXN viability: Viability Counterscreen for Primary qHTS for Inhibitors of ATXN expression; S2 cells (HEK-293 line with an ATXN2-luciferase reporter) viability, CellTiter-Fluor protease fluorescence, 24 h; Potency, µM (series often up to 56.7 µM), most hits filed as cytotoxic; hit rate 0.49% among 400,000; AID 651635, 2014; note: nearly all actives have a fitted effect of over 40% in size
The depositor's hits bear a star; i = inactive; u = inconclusive; x = not tested or not shown; [ ] = dose if it differs, or a comment. This is a sample that favours compounds with a hit; in the whole collection about 2.9% have one here. Calls come from the whole dose curve; as a rule, active = well fitted curve in the direction sought with a large enough effect; inconclusive = small, poorly fitted or top-dose-only effect, or another doubt; inactive = no such curve, though single readings can be large; an effect the other way counts as inactive or inconclusive. Potency is the fitted concentration of half-maximal effect.

SMILES	Nrf2 ARE act	ATXN2 expr inh	A549 viability	Nrf2 inh	ATXN viability
O=C(CN1CCCC1)N/N=C/c1c(O)ccc2ccccc12	-3%	2.8µM*	-4%	-19%	u
CN(C)S(=O)(=O)c1cccc(NC(=O)Cc2ccc(-c3ccccc3)cc2)c1	3%	-16%	u	13µM*	i
Cc1ccc2occ(CC(=O)N(Cc3ccc(Cl)cc3)Cc3ccco3)c2c1	10%	-23%	u	u	i
COc1ccc2c(Oc3ccc(NC(=O)c4c(C)n(CC(C)(C)O)n(-c5ccccc5)c4=O)nc3)ccnc2c1	x	-8%	x	x	x
Cc1ccc(CN2CCC(C3(c4ccccn4)NC(=O)N(CC4CCCO4)C3=O)CC2)cc1C (stereo unspecified)	x	x	x	x	i
COC(=O)CC1(C(=O)OC)Oc2ccc(Br)cc2C(=O)N1c1ccc(Br)cc1Cl (stereo unspecified)	0%	-20%	-24%	16µM*	u
CCOc1cc(/C=C2\SC(=S)N(NS(=O)(=O)c3ccccc3)C2=O)ccc1O	4%	x	-25%	u	11µM*
O=C(NC1=C(Nc2ccc(Cl)cc2)C(=O)c2ccccc2C1=O)c1ccccc1	0%	-10%	-19%	u	u
CCCOc1ccc(C(=O)Nc2cc(-c3nc4ccccc4[nH]3)ccc2C)cc1	6%	-3%	-10%	u	u
CN(CC1CCCO1)S(=O)(=O)c1ccc(C(=O)Nc2nc(-c3ccccn3)cs2)cc1 (stereo unspecified)	2%	u	u	5.2µM*	u
CCOC(=O)C1CCN(S(=O)(=O)c2cc(-c3cc(C)no3)ccc2OC)CC1	1%	x	12%	u	x
CN(C(=O)CSc1nc2ccc(NC(=O)c3cccc(F)c3)cc2s1)c1ccccc1	0%	u	-7%	21µM*	u
O=C1/C(=C\c2cc(Cl)c(O)c(Cl)c2)SC(=S)N1Cc1ccccc1	0%	u	-24%	18µM*	i
N#Cc1c(N)nc(SCc2ccccc2)c(C#N)c1-c1ccco1	3%	-13%	u	12µM*	i
O=C1OCCC1Sc1nnc(-c2ccc(Cl)cc2Cl)o1 (stereo unspecified)	-2%	6.3µM*	10%	9.2µM*	i
CC(C)(C)S(=O)N1Cc2cc(C(=O)NCc3ccc4c(c3)OCO4)nc(-c3cccc(-c4cc5ccccc5o4)c3)c2[C@@H]1CCO (stereo partly specified)	18%	22µM*	x	x	x
Cc1cc(-c2nc(C)c(-c3nnc(SCC(=O)Nc4cc(Cl)cc(Cl)c4)n3C)s2)no1	-1%	-13%	0%	-9%	i
Nc1c(C(=O)N2CCOCC2)sc2nc3c(cc12)CCCC3	-2%	3.2µM*	-5%	4%	i
COc1cc2c(cc1OC)C(C)N(C(=O)c1cc3c(s1)-c1ccccc1OC3)CC2 (stereo unspecified)	0%	25µM*	-3%	u	u
COc1cc2c(cc1OC)C(c1ccc(-c3cc(Cl)ccc3Cl)o1)=NCC2	-1%	u	u	16µM*	u
CCCCCCOc1ccc(/C=C/C(=O)Nc2sc3c(c2C(=O)OC)CCC3)cc1OC	-6%	u	2%	2%	14µM*
Cc1ccc(NC(=O)CN2CCCC2c2cccs2)cc1S(=O)(=O)N1CCCCC1 (stereo unspecified)	1%	u	-15%	21µM*	i
COc1cc(/C=N/N=C2/C(=O)Nc3ccccc32)cc(OC)c1O	11µM*	5%	2%	16%	i
Cc1sc(NC(=O)c2ccccc2F)c(CN2CCCCC2C)c1C (stereo unspecified)	13µM*	63%	-2%	u	i
O=c1[nH]nc(-c2ccc(NCCO)c([N+](=O)[O-])c2)c2ccccc12	3%	14%	-13%	u	i
SMILES	Nrf2 ARE act	ATXN2 expr inh	A549 viability	Nrf2 inh	ATXN viability
Cc1ccccc1C(=O)NC(=S)Nc1ccc(S(=O)(=O)N2CCOCC2)cc1	-1%	-35%	3%	13µM*	i
COc1cccc(CNC(=O)c2cnn(-c3ncc4c(n3)-c3ccccc3CCC4)c2C)c1OC	x	x	x	x	i
FC(F)(F)c1cc(CCN2C(=S)NC[C@@H]2CC2CCCCC2)cc(C(F)(F)F)c1	-1%	u	-4%	u	20µM*
COC(=O)N/N=C\c1c(C)[nH]n(-c2ccccc2)c1=O	0%	-29%[11.3 µM]	u	u	i
CCOC(=O)c1cc(-c2ccc(Cl)cc2)nc2c1c(C)nn2CCC#N	2%	-8%	-5%	u	i
COC(C(=O)Nc1ccc(S(=O)(=O)Nc2ccc(F)cc2)cc1)c1ccccc1 (stereo unspecified)	0%	u	0%	-13%	i
COc1c(C)cccc1C(=O)Nc1ccc(-c2nc3ccccc3s2)c(Cl)c1	0%	13%	-23%	26µM*	i
O=C(NCCc1nnc2n1CCN(Cc1cc3ccccc3o1)CC2)c1ccoc1	x	x	x	x	i
N=c1n(CCN2CCOCC2)c2ccccc2n1CC(=O)c1cccc([N+](=O)[O-])c1	3.2µM*	-18%	-2%	1%	i
COC(=O)c1c(OCc2ccccn2)cc(=O)n2c1CCN(Cc1ccc3c(c1)CCCN3C)CC2	x	x	x	x	i
Cc1cccc(/C=N/Nc2cc(N3CCOCC3)nc(N3CCOCC3)n2)c1	10%	-39%	u	-15%	i
Cc1ccc(NS(=O)(=O)c2cc([N+](=O)[O-])ccc2NNC(=S)Nc2cc(C)ccc2C)c(C)c1	6%	20µM*	u	u	16µM*
CCn1c(SCC(=O)NC(C)C)nnc1-c1cccs1	-1%	-6%	-8%	-9%	i
Cc1cc(C)c2c(c1)C1C=CCC1C(C(=O)O)N2 (stereo unspecified)	x	x	-15%	-4%	x
CC1=C(C(=O)OC2CCCCCCC2)C(c2cc3c(cc2Br)OCO3)CC(=O)N1 (stereo unspecified)	0%	u	u	21µM*	i
CC1=NNC(=O)/C1=C\c1cn(-c2ccccc2)nc1-c1ccc(F)cc1	-4%	7.5µM*	u	u	x
Cc1cc(C)n(CC(=O)Nc2cc(F)ccc2F)c(=O)c1C#N	5%	3%	9%	x	i
COc1cc2c(Nc3ccc(Cl)c(Cl)c3F)ncnc2cc1OCC1C[C@@H]2CN(C)C[C@H]2C1	x	31µM*	x	x	x
Cc1ccc(S(=O)(=O)N2CCC(c3nnc(-c4cccc(C)c4)o3)CC2)cc1	21%	5.6µM*	-6%	u	7.9µM*
O=C(/C=C/Nc1ccc(F)c(Cl)c1)c1ccccc1	11µM*	x	2%	u	i
COCCCNC(=O)Cc1c(C)c2cc3c(cc2oc1=O)OC(C)(C)CC3	0%	x	-6%	-24%	i
CC(=O)c1ccc(OCc2cc(C(=O)N3CCC(c4ccncc4)CC3)no2)cc1	8%	x	1%	0%	x
CCOc1ccc(NC(=O)N2CCN(c3nc4ccccc4s3)CC2)cc1	3%	-19%	-9%	u	i
